Results filed as inconclusive are left out. Calls of active or inactive are those of the source. Unless noted, calls follow the shape of the dose curve; as a rule, active = well fitted curve in the direction sought with a large enough effect; inconclusive = small, poorly fitted or top-dose-only effect, or another doubt; inactive = no such curve, though single readings can be large; an effect the other way counts as inactive or inconclusive.

The nature of assay [1]: qHTS assay for measurement of the activity of small molecule inhibitors on Zika virus induced Caspase-3 activity in human iPSC derived neural progenitor cells (hNPCs) (AID 1224857). Also: % of control where 0% means no effect; nearly all actives have a fitted effect of over 65% in size. The procedure, abridged: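 After overnight (16–20 h) culture at 350 cells/well, hNPCs get compound, then ZIKV 2 FFU/cell one hour later. Six hours on, Caspase-Glo 3/7 is added and luminescence measured.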

A short description of assay [2]: qHTS assay for measurement of the activity of small molecule inhibitors on Zika virus induced Caspase-3 activity in human astrocytoma cells (AID 1224859).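 Also: plate controls were ZIKV-infected untreated cells for no effect and uninfected cells for full effect.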 Put shortly:
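Inhibition of Zika-induced caspase-3/7 activity: SNB-19 cells, 1 h compound pretreatment, ZIKV 2 FFU/cell for 6 h at 37 C, Caspase-Glo luminescence read-out.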
In general terms: qHTS replaces the single test concentration by a dilution series.

Assay [3] is described as follows: Natriuretic polypeptide receptor (hNpr1) antagonism - Pilot counterscreen GloSensor control cell line (AID 1347045; calls by dose curve; also: % is scaled to controls: 0 for no effect and ±100 for the full control effect). The procedure, abridged: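 The SNP-driven cGMP luminescence signal (50 uM, 20 min, room temperature) was measured in GloSensor HEK293 control cells. Compounds were tested as a LOPAC titration series and preincubated for 30-50 min.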
(The purpose of a counterscreen is to sort out artefacts and off-target activity.)

Assay [4] concerns the target Atrial natriuretic peptide receptor 2 (Homo sapiens) (UniProt P20594). Put plainly: Natriuretic polypeptide receptor (hNpr2) antagonism - Pilot subtype selectivity assay (AID 1347050; calls by dose curve; also: % is scaled to controls: 0 for no effect and ±100 for the full control effect). Put shortly:
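Luminescence from a genetically encoded cGMP luciferase biosensor in hNpr2-expressing HEK293 cells is read before and 20 min after adding 1 nM hNppC. Test compounds, in interplate 1:5 titrations, are added 30-50 min ahead of the agonist.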

Assay [5] in a line: NS1 protein of Zika virus - qHTS assay to identify small molecule inhibitors in human HEK 293 cells (AID 1347053).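 Also: plate controls were infected untreated cells for no effect and uninfected cells for full effect; nearly all actives have a fitted effect of over 55% in size.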 The procedure, abridged:
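In this cell-based screen, HEK 293 cultures received compound for one hour before Zika MR766 at MOI = 0.5. NS1 was quantified 24 hours later by TR-FRET, normalized to virus-free wells and infected wells.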

The target in assay [6] is T1, Tyrosine-protein phosphatase non-receptor type substrate 1 (Homo sapiens) + Leukocyte surface antigen CD47 (Homo sapiens) (UniProt P78324+Q08722). In words: CD47-SIRPalpha protein protein interaction - HTRF assay qHTS validation (AID 1347058; active = well fitted curve in the direction sought with a large enough effect in the signal ratio, not every such curve was filed as active; the % refers to the signal ratio; also: 0% is about no effect). Put shortly: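 Soluble extracellular domains (6His-CD47, Avi-tag-biotinylated SIRPalpha) in PBS pH 7.4 with 0.05% IGEPAL CA-630. Compounds were preincubated 30 min at RT with CD47 and anti-His-Eu, then SIRPalpha and SAV-XL665 were added. TR-FRET 665/615 ratio.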

The target of assay [7] is T1, Tyrosine-protein phosphatase non-receptor type substrate 1 (Homo sapiens) + Leukocyte surface antigen CD47 (Homo sapiens). Put plainly: CD47-SIRPalpha protein protein interaction - Alpha assay qHTS validation (AID 1347059).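 Also: bead proximity luminescence from CD47 binding SIRPalpha after compound preincubation with SIRPalpha; % is scaled to controls: 0 for no effect and ±100 for the full control effect.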 Put shortly: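 SIRPalpha-biotin 25 nM + cpd, 30 min RT, dark; add CD47-His 12.5 nM, 30 min; add Ni-NTA/SAV beads 10 ug/mL, 30 min; AlphaScreen. Buffer PBS pH 7.4 + 0.05% IGEPAL CA-630. Non-biotinylated SIRPalpha as control inhibitor.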

In assay [8] the target is Parathyroid hormone/parathyroid hormone-related peptide receptor (Homo sapiens) (UniProt Q03431). In words: qHTS for PTHR1 Agonists: Optimization Screen against the NCGC LOPAC library (AID 1347079).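 Also: GloSensor cAMP luminescence in HEK-293 GP2 cells expressing human PTHR1 with IBMX; 0% is about no effect.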 Put shortly: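 Signal increase flags agonism. GP2 cells, derived from HEK-293, express human PTHR1 and a GloSensor cAMP construct.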
The target of assay [9] is N-terminal Xaa-Pro-Lys N-methyltransferase 1 (Homo sapiens) (UniProt Q9BV86). In words: qHTS Assay for Inhibitors of N-terminal methyltransferase 1 (NTMT1): LOPAC validation of the NTMT1 SAHH-coupled ThioGlo3 Assay (AID 1347143).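 Also: SAH from peptide methylation measured as thiol fluorescence via SAHH coupling and ThioGlo3; nearly all actives have a fitted effect of over 70% in size.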 Also: potency is read from the fitted curve at half-maximal effect. Put shortly: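 Steps: dispense 125nM NTMT1; pin-transfer test compounds at several concentrations, with 1uM RCC1-6 peptide as control; incubate 1 min; start with reagent holding 100uM SAM, 10uM SAHH, 15uM ThioGlo3; read at 0 and 30 min.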

In assay [10] the test system is Zika virus NS2B-NS3 protease (unlinked). In words: Optimization of GU AMC qHTS for Zika virus inhibitors: Unlinked NS2B-NS3 protease assay (AID 1347151). Also: nearly all actives have a fitted effect of over 80% in size. Also: potency is read from the fitted curve at half-maximal effect. The procedure, abridged: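 Noncovalent complex of NS2B hydrophilic domain and NS3 protease domain, 25 nM final, in 10 mM Tris-HCl pH 8.0, 0.01% Tween 20. AMC fluorescence change over 15 min at room temperature was fitted to a 4-parameter Hill equation.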

Assay [11] concerns the target T1, Tyrosine-protein phosphatase non-receptor type substrate 1 (Homo sapiens) + Leukocyte surface antigen CD47 (Homo sapiens). In words: CD47-SIRPalpha protein protein interaction - LANCE assay qHTS validation (AID 1347057; active = well fitted curve in the direction sought with a large enough effect in the signal ratio, with a control signal flat, not every such curve was filed as active; the % refers to the signal ratio; also: 0% is about no effect). The procedure, abridged: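 Inhibition of soluble CD47/SIRPalpha ectodomain association by titrated compounds, measured as 665/615 nm time-resolved FRET ratio after sequential 30 min room-temperature incubations.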

Assay [12] in a line: qHTS profiling of the MIPE4 collection as inhibitors of Plasmodium falciparum (DD2) proliferation (AID 743345; call rule not given here). As to conditions: P. falciparum Dd2 in erythrocytes, SYBR Green DNA, 72 h; at 28.5 µM (top of the series). The procedure, abridged:
(§1)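 Parasite DNA was quantified by SYBR Green I fluorescence (ex 485, em 535 nm) after overnight lysis in saponin/Triton buffer at room temperature. Cultures at 0.3% parasitemia and 2.5% hematocrit were first exposed to compound for 72 h at 37 C; signals were normalised to artemisinin (0.29 uM) and vehicle wells.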

Assay [13] in a line: qHTS profiling of the MIPE4 collection as inhibitors of Plasmodium falciparum (DD2) proliferation (Rep 2) (AID 743346; call rule not given here). As to conditions: P. falciparum Dd2 in erythrocytes, SYBR Green DNA, 72 h; at 28.5 µM (top of the series). Put shortly: as §1
A short description of assay [14]: qHTS profiling of the MIPE4 collection as inhibitors of Plasmodium falciparum (HB3) proliferation (AID 743347; call rule not given here;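 also: plate controls were DMSO vehicle wells for no effect and artemisinin wells for full effect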). As to conditions: P. falciparum HB3 in erythrocytes, SYBR Green DNA, 72 h; at 28.5 µM (top of the series). The procedure, abridged:
as §1

The next assay concerns the target Furin (Homo sapiens) (UniProt P09958). In words: Furin counterscreen qHTS for Zika virus inhibitors (AID 1347149).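 Also: purified recombinant full-length human furin enzyme at 5 nM; fluorescence gain from furin cutting a BOC-RVRR-AMC peptide substrate over 15 min; top concentration of the series differs between compounds; plate controls were no-inhibitor control for no effect and no-enzyme control for full effect; nearly all actives have a fitted effect of over 70% in size.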 The procedure, abridged:
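Counterscreen measures cleavage of 2 microM BOC-RVRR-AMC, below its ~15 microM Km, by 5 nM full-length human furin at pH 7.0 after a 15-min compound preincubation. Inhibition derives from the 15-min fluorescence increase at 37C.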

Chain of Atrial natriuretic peptide receptor 2 (Homo sapiens) (P20594 whole entry, looked up): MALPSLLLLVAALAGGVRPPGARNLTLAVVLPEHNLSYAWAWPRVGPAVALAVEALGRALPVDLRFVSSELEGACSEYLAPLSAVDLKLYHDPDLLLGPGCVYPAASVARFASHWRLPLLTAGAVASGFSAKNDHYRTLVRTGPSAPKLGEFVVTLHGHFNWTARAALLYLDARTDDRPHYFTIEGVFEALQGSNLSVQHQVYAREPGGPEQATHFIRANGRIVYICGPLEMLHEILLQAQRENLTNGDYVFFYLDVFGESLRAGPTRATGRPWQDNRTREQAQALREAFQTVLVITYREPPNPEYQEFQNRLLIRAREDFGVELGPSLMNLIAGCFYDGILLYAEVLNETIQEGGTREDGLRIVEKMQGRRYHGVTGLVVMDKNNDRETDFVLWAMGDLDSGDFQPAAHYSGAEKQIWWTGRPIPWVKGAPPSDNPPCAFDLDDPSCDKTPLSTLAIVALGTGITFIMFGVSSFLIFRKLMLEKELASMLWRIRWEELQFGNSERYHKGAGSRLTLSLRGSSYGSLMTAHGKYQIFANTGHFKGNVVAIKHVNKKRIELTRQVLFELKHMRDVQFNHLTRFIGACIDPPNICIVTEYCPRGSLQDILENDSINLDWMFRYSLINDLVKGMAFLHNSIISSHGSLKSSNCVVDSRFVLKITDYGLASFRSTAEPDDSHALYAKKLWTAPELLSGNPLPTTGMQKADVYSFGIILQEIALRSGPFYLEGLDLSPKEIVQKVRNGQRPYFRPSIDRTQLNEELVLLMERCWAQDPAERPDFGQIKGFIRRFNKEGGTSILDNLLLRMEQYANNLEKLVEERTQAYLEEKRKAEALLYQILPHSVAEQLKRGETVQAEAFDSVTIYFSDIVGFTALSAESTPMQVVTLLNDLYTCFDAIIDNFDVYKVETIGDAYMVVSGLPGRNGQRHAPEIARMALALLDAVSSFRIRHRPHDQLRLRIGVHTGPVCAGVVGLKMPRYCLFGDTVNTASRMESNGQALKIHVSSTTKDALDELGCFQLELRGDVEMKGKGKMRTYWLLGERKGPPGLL
Chain of Parathyroid hormone/parathyroid hormone-related peptide receptor (Homo sapiens) (Q03431 whole entry, looked up): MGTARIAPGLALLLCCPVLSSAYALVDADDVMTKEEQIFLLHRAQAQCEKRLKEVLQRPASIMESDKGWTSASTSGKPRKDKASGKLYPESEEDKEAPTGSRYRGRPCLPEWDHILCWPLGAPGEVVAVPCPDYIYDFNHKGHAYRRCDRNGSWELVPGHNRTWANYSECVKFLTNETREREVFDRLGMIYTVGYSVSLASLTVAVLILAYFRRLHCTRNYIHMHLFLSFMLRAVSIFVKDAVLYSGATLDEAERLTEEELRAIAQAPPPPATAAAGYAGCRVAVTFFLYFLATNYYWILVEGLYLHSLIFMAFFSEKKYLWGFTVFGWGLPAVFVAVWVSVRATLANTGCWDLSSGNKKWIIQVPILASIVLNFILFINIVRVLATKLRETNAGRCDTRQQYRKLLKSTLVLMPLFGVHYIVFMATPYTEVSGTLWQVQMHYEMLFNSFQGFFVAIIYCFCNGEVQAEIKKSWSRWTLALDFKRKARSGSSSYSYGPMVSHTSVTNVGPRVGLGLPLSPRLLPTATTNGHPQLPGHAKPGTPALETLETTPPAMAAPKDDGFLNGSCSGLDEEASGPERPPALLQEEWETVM
T1 sequence (P78324 whole entry, looked up, the tested form may be a part): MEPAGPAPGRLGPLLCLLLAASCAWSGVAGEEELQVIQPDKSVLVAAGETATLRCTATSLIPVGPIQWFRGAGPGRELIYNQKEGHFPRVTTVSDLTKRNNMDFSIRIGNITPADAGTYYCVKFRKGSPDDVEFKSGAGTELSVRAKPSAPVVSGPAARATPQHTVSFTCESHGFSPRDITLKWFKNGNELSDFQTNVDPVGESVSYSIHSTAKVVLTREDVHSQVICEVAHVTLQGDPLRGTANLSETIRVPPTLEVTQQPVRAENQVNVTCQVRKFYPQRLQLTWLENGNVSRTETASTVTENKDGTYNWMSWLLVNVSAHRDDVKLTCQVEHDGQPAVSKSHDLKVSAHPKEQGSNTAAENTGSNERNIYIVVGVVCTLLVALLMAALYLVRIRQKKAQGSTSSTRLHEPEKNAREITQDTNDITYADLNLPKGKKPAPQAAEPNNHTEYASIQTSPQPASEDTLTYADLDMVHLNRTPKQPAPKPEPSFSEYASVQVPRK
T1 sequence (Q08722 whole entry, looked up, the tested form may be a part): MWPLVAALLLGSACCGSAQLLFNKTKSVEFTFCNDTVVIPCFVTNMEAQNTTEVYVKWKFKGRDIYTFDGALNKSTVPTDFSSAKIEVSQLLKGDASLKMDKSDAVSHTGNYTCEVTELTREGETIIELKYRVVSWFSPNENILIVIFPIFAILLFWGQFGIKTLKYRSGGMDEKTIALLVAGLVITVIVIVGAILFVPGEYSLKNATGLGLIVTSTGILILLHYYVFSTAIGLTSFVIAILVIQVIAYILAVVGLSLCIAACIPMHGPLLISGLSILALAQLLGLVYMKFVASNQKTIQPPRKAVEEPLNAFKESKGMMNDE
Chain of N-terminal Xaa-Pro-Lys N-methyltransferase 1 (Homo sapiens) (Q9BV86 whole entry, looked up): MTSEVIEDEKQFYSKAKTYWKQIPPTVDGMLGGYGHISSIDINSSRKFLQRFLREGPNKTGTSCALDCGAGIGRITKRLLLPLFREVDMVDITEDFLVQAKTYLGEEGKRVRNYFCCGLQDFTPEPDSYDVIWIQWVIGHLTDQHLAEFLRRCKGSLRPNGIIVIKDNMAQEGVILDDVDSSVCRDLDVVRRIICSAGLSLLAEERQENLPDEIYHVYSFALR
Chain of Furin (Homo sapiens) (P09958 whole entry, looked up): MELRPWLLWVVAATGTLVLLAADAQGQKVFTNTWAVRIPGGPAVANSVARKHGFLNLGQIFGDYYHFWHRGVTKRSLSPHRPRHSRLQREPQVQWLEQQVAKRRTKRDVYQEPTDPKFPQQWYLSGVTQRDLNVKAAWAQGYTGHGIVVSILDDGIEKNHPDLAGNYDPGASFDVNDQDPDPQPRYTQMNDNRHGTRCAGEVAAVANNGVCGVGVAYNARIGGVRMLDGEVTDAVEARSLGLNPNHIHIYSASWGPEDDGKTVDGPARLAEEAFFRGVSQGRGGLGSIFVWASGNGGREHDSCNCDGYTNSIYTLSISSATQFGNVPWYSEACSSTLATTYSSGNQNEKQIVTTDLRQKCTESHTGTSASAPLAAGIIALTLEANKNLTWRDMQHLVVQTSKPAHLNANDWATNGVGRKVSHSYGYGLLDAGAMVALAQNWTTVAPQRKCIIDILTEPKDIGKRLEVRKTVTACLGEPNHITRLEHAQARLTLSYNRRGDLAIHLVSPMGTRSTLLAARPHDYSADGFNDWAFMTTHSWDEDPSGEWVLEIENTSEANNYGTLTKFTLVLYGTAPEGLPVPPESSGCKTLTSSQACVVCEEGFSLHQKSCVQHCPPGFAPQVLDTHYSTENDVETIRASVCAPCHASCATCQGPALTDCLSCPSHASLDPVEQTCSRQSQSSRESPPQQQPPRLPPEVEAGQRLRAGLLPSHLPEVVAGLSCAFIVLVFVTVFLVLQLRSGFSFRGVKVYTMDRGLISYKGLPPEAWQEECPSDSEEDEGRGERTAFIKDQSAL

With `CCCCCCCCCC(=O)NC(CN1CCOCC1)[C@H](O)c1ccccc1` (stereo not given in full), the Potency entry in [1], in assay [2], in assay [3], in assay [4], in assay [5] and in [7] was “inactive” throughout. In addition, the Potency entry in assay [8], in assay [9] and in assay [10] was “inactive” each time. In addition, in assay [6], the outcome was inactive.
Take `CC(C)C[C@H](NC(=O)C1OC1C(=O)O)C(=O)NCCCCN=C(N)N` (stereo not given in full): the Potency entry in [1], in assay [2], in assay [3], in assay [4], in [5] and in assay [11] was “inactive” each time. For the same compound, the Potency entry in [7], in assay [8], in [9] and in assay [10] was “inactive” each time. Also, the outcome in assay [6] was inactive.
As for `O=C(O)C1=CCNCC1`, the Potency result in assay [1], in assay [2], in assay [3], in assay [4], in assay [5] and in assay [7] was “inactive” each time. Besides, the Potency result in [8], in [9] and in [10] was “inactive” throughout. The result in assay [6] was inactive.
As for `Nc1ccc2c3c(cccc13)C(=O)NC2=O`, the Potency result in assay [1], in assay [2], in assay [3], in assay [4], in [5] and in assay [7] was “inactive” throughout. Further, the Potency entry in [8] and in [9] was “inactive” in each case.
For `CC1CCN=C(N)S1` (stereo not given), the Potency result in assay [1], in assay [2], in [3], in assay [4], in assay [5] and in [11] was “inactive” in each case. Also, the Potency entry in assay [7], in assay [8], in assay [9] and in [10] was “inactive” throughout. Besides, in [6], the outcome was inactive.
On to `N#C/C(=C\c1ccc(O)c(O)c1)C(=O)NCCc1ccccc1`, for which the Potency result in [1], in assay [2], in [3], in assay [4], in [5] and in [11] was “inactive” each time. In addition, the Potency result in [7] and in assay [8] was “inactive” each time. Further, the Potency was 44.7 µM (active) in assay [9] and 2.38 µM (active) in assay [10].
As to `CC[C@H](NC(=O)c1c(C)c(-c2ccccc2)nc2ccccc12)c1ccccc1`, the Potency result in assay [1], in [2], in assay [3], in [4], in assay [5] and in assay [11] was “inactive” throughout. The Potency entry in assay [7], in assay [8], in [9] and in assay [10] was “inactive” throughout.
Consider `COC1(C2=NCCN2)COc2ccccc2O1` (stereo not given), for which the Potency result in assay [1], in assay [2], in [3], in [4], in assay [5] and in [11] was “inactive” throughout. The Potency entry in assay [7], in [8], in [9] and in assay [10] was “inactive” in each case. For the same compound, in assay [6], the result was inactive.
In assay [12], `Cc1nc(N=Nc2ccc(S(=O)(=O)O)cc2S(=O)(=O)O)c(COP(=O)(O)O)c(C=O)c1O` displayed a parasite growth remaining, % of DMSO control (lower = more inhibition) of 100%. Moreover, the parasite growth, % of control (lower = inhibition) in assay [13] was determined as 213%. Moreover, the growth, % of control in [14] came to 93.6%. Moreover, the Potency entry in assay [1], in assay [2], in [3], in assay [4], in [5] and in assay [11] was “inactive” each time. Moreover, the Potency result (in [7]; in [8]; in assay [9]; with Furin (Homo sapiens); in [10]) was “inactive” each time.
In the case of `C[C@H](NC(=O)/C(C#N)=C/c1ccc(O)c(O)c1)c1ccccc1`, the Potency entry in [1], in assay [2], in assay [3], in [4], in [5] and in assay [11] was “inactive” each time. Besides, the Potency entry in assay [7] and in assay [8] was “inactive” throughout. Besides, the Potency was 25.1 µM (active) in [9] and 2.38 µM (active) in assay [10].
Take `Oc1ccc(/C=C/c2ccc(/C=C/c3ccc(O)cc3)c(Br)c2)cc1`: the Potency entry in [1], in assay [2], in assay [3], in assay [4], in assay [5] and in [11] was “inactive” throughout. Besides, the Potency result in assay [7], in assay [8], in [9] and in assay [10] was “inactive” in each case.
